Records with an inconclusive call do not appear. The source made the active and inactive calls. Calls follow the shape of the dose curve; as a rule, active = well fitted curve in the direction sought with a large enough effect; inconclusive = small, poorly fitted or top-dose-only effect, or another doubt; inactive = no such curve, though single readings can be large or run the other way.
molecular target: Pyruvate kinase PKM (Homo sapiens) (UniProt P14618); assay: Secondary LDH Assay for Activators of Human Pyruvate Kinase M1 Isoform: for Probe SAR; conditions: purified hPK-M1, LDH-coupled NADH fluorescence kinetic; series mostly up to 58.2 µM
From the text: NIH Chemical Genomics Center [NCGC]
Matthew G. Vander Heiden, M.D., Ph.D. [Harvard Medical School, 77 Avenue Louis Pasteur, Boston, MA 02115]
Human pyruvate kinase […] (hPK-M1)enzyme was supplied as a highly purified (>95% pure) preparation from Harvard Medical School and a secondary assay was used to evaluate compounds. This assay couples the formation of pyruvate from […] using lactate dehydrogenase (LDH) and NADH. The depletion of NADH is followed in a fluorescent-based kinetic assay that follows the formation of pyruvate to lactate, as catalyzed LDH. Pyruvate kinase substrates, PEP and ADP, were present in the assay at 0.1 mM and 4 mM respectively. In this kinetic assay initial rates were determined by following the fluorescence of NADH depletion.
NCGC Assay Protocol Summary:
Three uL of substrate mix (final concentration, 50 mM Tris-Cl pH 8.0, 200 mM KCl, 15 mM MgCl2, 0.1 mM PEP, 4.0 mM ADP, and 0.2 mM NADH) was dispensed into black-solid 1536 well plates. 23 nL of compounds were delivered by a pin tool and 1 uL of enzyme mix (final concentrations, 10 nM hPK-M1 and 1 uM of LDH) was added. Plates were immediately placed in ViewLux (Perkin Elmer) and NADH fluorescence was determined at 30 second exposure intervals for between 3 and 6 minutes. Data were normalized to the uninhibited controls.

Chain of Pyruvate kinase PKM (Homo sapiens) (P14618 whole entry, looked up, canonical isoform): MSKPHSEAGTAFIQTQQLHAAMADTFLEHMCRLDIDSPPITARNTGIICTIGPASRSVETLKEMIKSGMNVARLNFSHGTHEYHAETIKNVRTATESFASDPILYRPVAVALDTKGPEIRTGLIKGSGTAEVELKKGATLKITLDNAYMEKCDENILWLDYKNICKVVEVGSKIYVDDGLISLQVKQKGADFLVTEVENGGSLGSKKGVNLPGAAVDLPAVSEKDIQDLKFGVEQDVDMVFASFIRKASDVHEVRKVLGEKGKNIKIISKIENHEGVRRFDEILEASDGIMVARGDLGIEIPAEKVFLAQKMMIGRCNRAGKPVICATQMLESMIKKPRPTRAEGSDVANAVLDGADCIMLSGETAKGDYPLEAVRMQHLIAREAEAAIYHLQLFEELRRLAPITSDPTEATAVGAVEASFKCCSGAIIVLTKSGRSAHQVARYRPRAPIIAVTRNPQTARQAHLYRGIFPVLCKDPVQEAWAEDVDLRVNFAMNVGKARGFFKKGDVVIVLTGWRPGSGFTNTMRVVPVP

outcome, inactive:
Cc1ccc(NS(=O)(=O)c2cc3c(cc2F)NC(=O)CC3)cc1C
O=C1CCc2cc(S(=O)(=O)Nc3ccc(Cl)cc3)ccc2N1
O=C1CCc2cc(S(=O)(=O)Nc3cccnc3)ccc2N1
Cc1ccc(NS(=O)(=O)c2ccc3c(c2)NC(=O)CO3)cc1C
O=C1c2ccccc2C(=O)N1c1cncc2ccccc12
O=C1CCc2cc(S(=O)(=O)Nc3ccc4ncccc4c3)ccc2N1
COc1ccc(NS(=O)(=O)c2ccc3c(c2)CCC(=O)N3)cc1
O=C1c2ccccc2C(=O)N1c1ccc2ccccc2n1
CNc1cccc(S(=O)(=O)N2CCN(S(=O)(=O)c3ccc4c(c3)OCCO4)CC2)c1
CSc1cc2c(s1)c1cnn(Cc3cccc(N)c3)c(=O)c1n2C
O=C1CCc2cc(S(=O)(=O)Nc3ccc(Cl)c(Cl)c3)c(F)cc2N1
O=C1c2ccccc2C(=O)N1c1cccc2cccnc12
O=S1(=O)N=C(Oc2ccc(Cl)cc2)c2ccccc21
O=C1CCc2cc(S(=O)(=O)Nc3cccc(Cl)c3)ccc2N1
Cc1ccc(-c2nc3ccc(Cl)cn3c2Nc2ccccc2)o1
Cc1ccc(NS(=O)(=O)c2ccc3c(c2)CCC(C)(C)O3)cc1C
Cc1ccc(NS(=O)(=O)c2cc3c(cc2N2CCC2)NC(=O)CC3)cc1C
Nc1cccc(S(=O)(=O)N2CCCN(S(=O)(=O)c3ccc4c(c3)OCCO4)CC2)c1
O=C1CCc2cc(S(=O)(=O)Nc3cccc(C(F)(F)F)c3)ccc2N1
N#Cc1cccc(NS(=O)(=O)c2ccc3c(c2)CCC(=O)N3)c1
CC(=O)Nc1cccc(S(=O)(=O)Nc2ccc(C)c(C)c2)c1
O=C1c2ccccc2C(=O)N1c1cnc2ccccc2c1
Cc1ccc(NC(=O)c2ccc3c(c2)CCC(=O)N3)cc1C
Cc1ccc(NS(=O)(=O)c2cc3c(cc2N(C)C)NC(=O)CC3)cc1C
COc1cccc(N2C(=O)c3ccccc3C2=O)n1
Cc1ccc(NS(=O)(=O)c2ccc3c(c2)C(Cl)(Cl)C(=O)N3)cc1C
CC(=O)Nc1ccc(S(=O)(=O)Nc2ccc(C)c(C)c2)cc1
Fc1ccccc1-c1ccc(-c2nc3ccc(Cl)cn3c2Nc2ccc(Cl)cc2)o1
Cc1ccc(NS(=O)(=O)c2cc3c(cc2C)NC(=O)CO3)cc1C
O=C1CCc2cc([S+](=O)([O-])NC3CCOCC3)ccc2N1
O=C1CCc2cc(S(=O)(=O)Nc3ccccc3F)ccc2N1
COc1cccc(Cn2ncc3c4sc(SC)cc4n(C)c3c2=O)c1
O=C1c2ccccc2C(=O)N1c1cccc2cnccc12
Cc1ccc2nc(-c3ccc(C)o3)c(Nc3ccc(Cl)cc3)n2c1
Cc1ccc(NS(=O)(=O)c2cc3c(cc2Cl)NC(=O)CO3)cc1C
COc1ccc(Nc2c(-c3ccc(C)o3)nc3ccccn23)cc1
Cc1ccc(Nc2c(-c3ccc(C)s3)nc3cccc(C)n23)cc1
Cc1ccc(NS(=O)(=O)c2ccc3c(c2)CC(=O)N3C)cc1C
Cc1ccc(NS(=O)(=O)c2ccc3c(c2)CCO3)cc1C
CC(=O)N1CCCc2cc(S(=O)(=O)Nc3ccc(C)c(C)c3)ccc21
